Experimental findings from PubChem BioAssay AID463173 (ICCB-Longwood Screening Facility, Harvard Medical School, 2010) are described below.

Molecules are shown by their SMILES. Among all 52,000 compounds or so, about 1,700 (3.3%) were called active. What follows is part of a selection rich in actives, with near analogues and random picks from the rest. A number with no mark means an inactive call. No stated cut-off is given here; in the data, active means survival mostly below about 52% (no sharp cut-off); inactive means mostly above about 56%.

The assay has as its system Wild type. In words: growth inhibition of S. aureus wild type versus tarO mutant, primary screen, teichoic acid synthesis inhibitors, RN4220, OD600 (AID 463173). The conditions noted are these: S. aureus RN4220 wild type/DeltatarO growth, OD600, 18 h, active compounds read low, concentration not given here.
For the compound `CN1CCc2c(C#N)c(Cl)nc(NCc3ccccc3)c2C1`, the survival was 103%. Regarding `Nc1c2c(nc3sc4c(c13)CCCC4)CCCC2`, the survival was 118%. The figure for `CCCOc1ccc(CCN)cc1Cl` is 107%. The figure for `CC(C)(C)c1ccc(C(=O)Nc2ccc(Cl)cc2C(=O)c2ccccc2)cc1` is 3% (active). The figure for `O=S1(=O)N(Cc2ccccc2Cl)CCCN1Cc1ccccc1Cl` is -4% (active); for `CCOC(=O)c1ccc(NC(=O)c2sc3nc4c(cc3c2N)N2CCC4CC2)cc1` it is 84%; for `CN1C(=O)C(=Cc2ccco2)C(=O)N(C)C1=O` it is 109%.

Take `CCCc1nc2ccccc2c(=O)n1-c1ccccc1`: the survival is 127%.

In the case of `O=c1c2ccccc2nc(/C=C\c2ccc(F)cc2)n1-c1ccccc1F`, the survival was 71%.

As to `CCC(C)N1CCN(Cc2ccccc2)CC1` (stereo not drawn), the survival is 111%. The figure for `N#CC(C#N)=Cc1cc(Br)cs1` is 94%; for `COc1ccccc1C1SCC(=O)Nc2c1c(C)nn2-c1cccc(C)c1` (stereo not drawn) it is -10% (active); for `Cc1ccc(-n2c(/C=C\c3ccc(F)c(F)c3)nc3ccccc3c2=O)c(C)c1` it is 68%. The figure for `COc1ccc(CC2C(=O)N(C)C(=O)N(C)C2=O)cc1` is 112%. For the compound `COc1ccccc1NC(=O)N(Cc1ccc2c(c1)OCO2)C1CCN(Cc2ccccc2)CC1`, the survival is 78%. The same measure for `Cc1cccc2sc(NC(=O)c3cccn(Cc4ccccc4)c3=O)nc12`: 78%; for `CCCCCn1c(=O)c(C(=O)Nc2ccccc2S(N)(=O)=O)c(O)c2ccccc21`: 0% (active); for `O=S1(=O)N(Cc2ccccc2)CCCN1Cc1cccc(Cl)c1`: 78%. The same measure for `CCc1ccc(OCC(=O)N2CCN(CCc3ccccn3)CC2)cc1`: 83%. The same measure for `CCc1cc2c(s1)NC(=O)CN=C2c1cccs1`: 112%; for `CCOC(=O)c1ccc(NC(=O)CSc2nc3c(cc2C#N)N2CCC3CC2)cc1`: 84%; for `O=C(CN1C(=O)CN=C(c2ccccc2)c2ccccc21)Nc1cccc(C(F)(F)F)c1`: 48%.

As to `Cc1cccc(-n2c(/C=C/c3ccccc3O)nc3ccccc3c2=O)c1`, the survival is 12%.
